From PubChem BioAssay (Tox21)
Results filed as inconclusive are left out. Where a call stands in place of a potency, no number is given. Calls of active or inactive are those of the source. Unless noted, the call rests on the fitted dose curve; in most records, active means well fitted curve in the direction sought with a large enough effect in the repeat runs; inconclusive means weak or mixed curves; inactive means no such curve, though single readings can be large; an effect the other way counts as inactive or inconclusive.

tested on: not listed separately; experiment: qHTS assay to identify small molecule antagonists of the estrogen related receptor signaling pathway with the pleiotropic PPARgamma coactivator (PGC) cell viability counter screen (AID 1224822); conditions: ERR/PGC reporter cell line viability counter screen; series mostly up to 46.1 µM
Procedure, shortened: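 Counter screen for cell viability: PGC/ERR cells, 6 h pre-incubation after plating, 17.5 h compound exposure at 37 C, fluorescence from CellTiter-Fluor after 30 min.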

Structure (SMILES)	Potency
COc1ccc2[nH]c3c(c2c1)CCNC3	inactive
CCCN(CCC)C1CCc2ccc(O)cc2C1 (stereo not given)	inactive
c1ccc2c(N3CCNCC3)cccc2c1	inactive
CC(=O)OCC1=C(C(=O)[O-])N2C(=O)[C@@H](NC(=O)CCC[C@@H](N)C(=O)[O-])[C@H]2SC1.[Zn+2]	inactive
CCCN(CCC)[C@@H]1CCc2cccc(O)c2C1	inactive
Oc1ccc2c3c1O[C@H]1c4[nH]c5ccccc5c4C[C@@]4(O)C(C2)N(CC2CC2)CCC314 (stereo not given in full)	inactive
C[N+](C)(C)CC#CCOC(=O)Nc1cccc(Cl)c1	inactive
C=CCN1CCC23c4c5ccc(O)c4O[C@H]2C(=O)CC[C@@]3(O)C1C5 (stereo not given in full)	inactive
C[C@@H](N)Cc1cnc[nH]1	inactive
O=C(O)Cc1cnc[nH]1	inactive
O=[N+]([O-])c1ccc2nc(N3CCNCC3)ccc2c1	inactive
NC(C(=O)O)c1cc(=O)[nH]o1 (stereo not given)	inactive
CC(C)(O)[C@@H]1[C@H]2OC(=O)[C@@H]1[C@]1(O)C[C@H]3O[C@]34C(=O)O[C@H]2[C@]14C (tested in a mixture with another compound)	inactive
CNCCc1ccc(O)c(O)c1	inactive
Cc1[nH]c2ccc(O)cc2c1CCN	inactive
CN(N=O)c1ccc(O)c(O)c1	inactive
C#CCOC(=O)C1=CCCN(C)C1	inactive
NC(CP(=O)(O)O)C(=O)O (stereo not given)	inactive
NCCc1c[nH]c2ccc(C(N)=O)cc12	inactive
NC(CCP(=O)(O)O)C(=O)O (stereo not given)	inactive
Cc1sc2ccccc2c1CC1=NCCN1	inactive
CC(C)Oc1cccnc1N(C)C1CCN(Cc2ccccc2)CC1	inactive

tested on: not listed separately; experiment: qHTS assay to identify small molecule agonists of the estrogen related receptor signaling pathway with the pleiotropic PPARgamma coactivator (PGC) (AID 1224823); conditions: ERR/PGC reporter cell line, luciferase agonist mode; series mostly up to 46.1 µM
Procedure, shortened: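 In this quantitative high-throughput screen, an 18 h, 37 C treatment of PGC/ERR cells with compounds in DMSO preceded a One-Glo luminescence read taken after 30 min at room temperature.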

Structure (SMILES)	Potency
COc1ccc2[nH]c3c(c2c1)CCNC3	inactive
CCCN(CCC)C1CCc2ccc(O)cc2C1 (stereo not given)	inactive
c1ccc2c(N3CCNCC3)cccc2c1	inactive
CC(=O)OCC1=C(C(=O)[O-])N2C(=O)[C@@H](NC(=O)CCC[C@@H](N)C(=O)[O-])[C@H]2SC1.[Zn+2]	inactive
CCCN(CCC)[C@@H]1CCc2cccc(O)c2C1	inactive
Oc1ccc2c3c1O[C@H]1c4[nH]c5ccccc5c4C[C@@]4(O)C(C2)N(CC2CC2)CCC314 (stereo not given in full)	inactive
C[N+](C)(C)CC#CCOC(=O)Nc1cccc(Cl)c1	inactive
C=CCN1CCC23c4c5ccc(O)c4O[C@H]2C(=O)CC[C@@]3(O)C1C5 (stereo not given in full)	inactive
C[C@@H](N)Cc1cnc[nH]1	inactive
O=C(O)Cc1cnc[nH]1	inactive
O=[N+]([O-])c1ccc2nc(N3CCNCC3)ccc2c1	inactive
NC(C(=O)O)c1cc(=O)[nH]o1 (stereo not given)	inactive
CC(C)(O)[C@@H]1[C@H]2OC(=O)[C@@H]1[C@]1(O)C[C@H]3O[C@]34C(=O)O[C@H]2[C@]14C (tested in a mixture with another compound)	inactive
CNCCc1ccc(O)c(O)c1	inactive
Cc1[nH]c2ccc(O)cc2c1CCN	inactive
CN(N=O)c1ccc(O)c(O)c1	inactive
NC(CP(=O)(O)O)C(=O)O (stereo not given)	inactive
NCCc1c[nH]c2ccc(C(N)=O)cc12	inactive
NC(CCP(=O)(O)O)C(=O)O (stereo not given)	inactive
Cc1sc2ccccc2c1CC1=NCCN1	inactive
CC(C)Oc1cccnc1N(C)C1CCN(Cc2ccccc2)CC1	inactive

tested on: not listed separately; experiment: qHTS assay to identify small molecule agonists of the estrogen related receptor signaling pathway with the pleiotropic PPARgamma coactivator (PGC) from Tox21 10K library (AID 1224842); conditions: PGC/ERR reporter cell line, luciferase ONE-Glo, 18 h; series mostly up to 92.4 µM; further: nearly all actives have a fitted effect of over 15% in size
Procedure, shortened: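 PGC/ERR reporter cells (NTP line) were seeded 2,000 per well, rested 6 h at 37 C/5% CO2, then pin-dosed with compounds in DMSO for 18 h at 37 C; luciferase read by One-Glo luminescence after 30 min at room temperature.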

Structure (SMILES)	Potency
Nc1ccc(Cl)cc1Cl	inactive
Oc1c(Cl)ccc(Cl)c1Cl	inactive
CCc1cccc(C)c1N	inactive

tested on: not listed separately; experiment: qHTS assay to identify small molecule agonists of H2AX (AID 1224845; active means well fitted activation curve with a large enough effect in the signal ratio in the repeat runs, not every such curve was filed as active; the % refers to the signal ratio; further: potency means the concentration at half of the fitted maximal effect); conditions: CHO-K1 phospho-H2AX Ser139 HTRF, 3 h; series mostly up to 154 µM
Procedure, shortened: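 Wild-type CHO-K1 cells plated overnight, then exposed 3 hr at 37C to compounds at 15 concentrations (0.76% DMSO). Lysed, then HTRF anti-pH2AX(S139)-cryptate/anti-H2AX-d2 detection after 24 hr at room temperature; emissions 665 and 620 nm.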

Structure (SMILES)	Potency	activation (H2AX phosphorylation)
Nc1ccc(Cl)cc1Cl	inactive	–
C[C@@]12C(=O)OC(=O)[C@]1(C)C1CCC2O1	22 µM (active)	–
Cc1cccc([N+](=O)[O-])c1C	inactive	–
Brc1ccc(Br)c(Br)c1	inactive	–
Brc1c2ccccc2c(Br)c2ccccc12	–	-2.5% [at 14 µM] (inactive)
CCc1cccc(C)c1N	inactive	–

tested on: not listed separately; experiment: Caspase-3/7 induction in HepG2 cells by small molecules, qHTS assay (AID 1346978); conditions: HepG2 caspase-3/7 activation, Caspase-Glo luminescence, 17 h; series mostly up to 92.4 µM; further: nearly all actives have a fitted effect of over 15% in size; further: potency means the concentration at half of the fitted maximal effect
Procedure, shortened: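 Wild-type HepG2 cells (2,000/well) were settled 5 h at 37 C, 5% CO2, then exposed to compounds in DMSO for 17 h. Caspase-3/7 activity was read by luminescence 30 min after adding Caspase-Glo 3/7 reagent at room temperature.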

Structure (SMILES)	Potency
Nc1ccc(Cl)cc1Cl	inactive
O=C(O)C(c1ccc(Cl)cc1)c1ccc(Cl)cc1	inactive
Clc1ccccc1-c1ccccc1Cl	inactive
C[C@@]12C(=O)OC(=O)[C@]1(C)C1CCC2O1	0.376 µM (active)
Cc1cccc([N+](=O)[O-])c1C	inactive
Brc1c2ccccc2cc2ccccc12	inactive
Brc1ccc(Br)c(Br)c1	inactive
Oc1c(Cl)ccc(Cl)c1Cl	inactive
COCCOC(=O)c1ccccc1C(=O)OCCOC	inactive
CCCCC(CC)COC(=O)CCCCC(=O)OCC(CC)CCCC (stereo not given)	inactive
c1ccncc1	inactive

target: Acetylcholinesterase (Homo sapiens) (UniProt P22303); experiment: Acetylcholinesterase (AChE) small molecule antagonists: colormetric cell-based qHTS assay (AID 1347395; calls by dose curve; further: nearly all actives have a fitted effect of over 30% in size); conditions: SH-SY5Y cells AChE activity, colorimetric (Ellman); series mostly up to 115 µM
Procedure, shortened: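 Neuroblastoma line SH-SY5Y supplied the enzyme; cells were preincubated with compound for 30 min at 37 C and 5% CO2. Acetylthiocholine with DTNB was then added for 90 min at 37 C, and thiocholine was measured by colour.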

Chain of Acetylcholinesterase (Homo sapiens) (P22303 whole entry, looked up): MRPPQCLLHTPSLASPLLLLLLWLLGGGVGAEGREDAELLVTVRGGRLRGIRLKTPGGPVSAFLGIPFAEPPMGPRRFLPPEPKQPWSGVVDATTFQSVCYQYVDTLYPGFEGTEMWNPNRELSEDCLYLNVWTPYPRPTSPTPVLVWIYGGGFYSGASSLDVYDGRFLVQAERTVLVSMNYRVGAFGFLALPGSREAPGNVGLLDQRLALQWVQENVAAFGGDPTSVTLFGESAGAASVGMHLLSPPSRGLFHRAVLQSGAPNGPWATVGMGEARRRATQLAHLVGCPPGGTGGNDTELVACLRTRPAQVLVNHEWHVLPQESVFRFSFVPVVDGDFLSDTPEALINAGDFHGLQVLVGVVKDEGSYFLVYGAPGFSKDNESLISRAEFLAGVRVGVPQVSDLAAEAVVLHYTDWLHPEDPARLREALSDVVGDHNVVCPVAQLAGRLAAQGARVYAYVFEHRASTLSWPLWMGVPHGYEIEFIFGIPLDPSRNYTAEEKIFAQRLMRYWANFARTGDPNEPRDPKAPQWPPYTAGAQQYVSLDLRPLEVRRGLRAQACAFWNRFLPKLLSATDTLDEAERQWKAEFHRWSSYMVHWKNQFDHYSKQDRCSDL

Structure (SMILES)	Potency	activity, negative = inhibition	outcome
Nc1ccc(Cl)cc1Cl	inactive	–	–
C=CC(=O)OCCCC	inactive	–	–
O=C(O)C(c1ccc(Cl)cc1)c1ccc(Cl)cc1	inactive	–	–
Clc1ccccc1-c1ccccc1Cl	inactive	–	–
C[C@@]12C(=O)OC(=O)[C@]1(C)C1CCC2O1	inactive	–	–
Cc1cccc([N+](=O)[O-])c1C	inactive	–	–
Brc1c2ccccc2cc2ccccc12	inactive	–	–
CC(CCl)OC(C)CCl (stereo not given)	inactive	–	–
Nc1cccc([N+](=O)[O-])c1	inactive	–	–
Brc1ccc(Br)c(Br)c1	inactive	–	–
Oc1c(Cl)ccc(Cl)c1Cl	inactive	–	–
C1=CC2C3C=CC(C3)C2C1 (stereo not given)	inactive	–	–
Brc1c2ccccc2c(Br)c2ccccc12	–	0.841% [at 10.5 µM] (inactive)	–
COCCOC(=O)c1ccccc1C(=O)OCCOC	inactive	–	–
CCCCC(CC)COC(=O)CCCCC(=O)OCC(CC)CCCC (stereo not given)	inactive	–	–
c1ccncc1	–	–	inactive
CCc1cccc(C)c1N	inactive	–	–
